About 64,000 (15%) of roughly 420,000 compounds were called active. About 27% were inconclusive and are not listed. A selection follows. Values without a mark were called inactive. The call rests on the fitted dose curve; in most records, active means well fitted inhibition curve with a large enough effect; inconclusive means small, poorly fitted or top-dose-only effect; inactive means flat fitted curve, though single readings scatter. Square brackets hold non-standard residues; d marks the D form. Peptide text beside a SMILES is read from it. ξ: configuration not given here. Ac5c = NC1(C(=O)O)CCCC1; ξS = NC(CO)C(=O)O
Experiment: qHTS for Inhibitors of human tyrosyl-DNA phosphodiesterase 1 (TDP1): qHTS in cells in absence of CPT; further: nearly all actives have a fitted effect of over 55% in size
Settings: DT40 Tdp1-/- hTDP1 cells, no CPT, ATP luminescence, 48 h; activity change, negative = growth inhibition: at 46.2 µM (top of the series)
Outline: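 DT40 Tdp1-/-;hTDP1 cells, no CPT (DMSO vehicle only), 400 cells/well; compounds pin-transferred; ≥48 hr, 37 °C; CellTiter-Glo 30 min RT dark, luminescence read.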
On the % scale 0 is the no-effect control and ±100 the full control effect; potency means the concentration at half of the fitted maximal effect.

SMILES	activity change, negative = growth inhibition [%]	Potency
CCCNC(=O)C1(C)CCCN(Cc2cccc(C(F)(F)F)c2)C1 (stereo not drawn)		25.9 µM (active)
CN(C)C(=O)N1CCNCC1	1.26	
COc1ccc(N(C(=O)CNC(=O)c2ccco2)C(C(=O)NCC2CCCO2)c2ccccc2)cc1Cl (stereo not drawn)	-3.54	
Cc1ccc(NC(=O)Nc2ccc3oc(C)nc3c2)cc1	-25.8	
CC(=O)Nc1ccc(S(=O)(=O)Nc2nc(-c3ccc(C(C)(C)C)cc3)cs2)cc1	-17.4	
CCOc1cc(C2C(C(=O)OC)=CN(C3CCCC3)C=C2C(=O)OC)cc(Br)c1O	-11.2	
Cc1cccc(NC(=O)CCN2CC(C)CC(C)C2)c1 (stereo not drawn)	13.4	
Cc1ccc(S(=O)(=O)N(C)C2(C)CCS(=O)(=O)C2)cc1 (stereo not drawn)	-11.5	
N=c1c2c3c(sc2ncn1N)CCCCC3	19.2	
CCOC(=O)C(CO)NC(=O)C1(NC(C)=O)CCCC1 (stereo not drawn) (Ac-[Ac5c]-[ξS]-OEt)	18.1	
COC(CNC(=O)c1ccc2c(c1)ncn2-c1cc(C)cc(C)c1)OC	-14.3	
CC(=O)c1ccc(Nc2nc(C(N)c3ccccc3Cl)cs2)cc1 (stereo not drawn)		11.6 µM (active)
Cc1nc(SCC(=O)NC2CCCC2)[nH]c(=O)c1C	-0.993	
CCOC(=O)c1cnc(-n2nc(C)cc2C)nc1Nc1cccc(C(C)=O)c1		8.2 µM (active)
CCOC(=O)N1CCC(NC(=O)c2cnn3ccccc23)CC1	-5.98	
Cc1cc(C)nc(SCc2nnc(SCC(=O)Nc3ncc(C)s3)n2Cc2ccco2)n1	-21.5	
Clc1cccc[n+]1CCCC[n+]1ccccc1Cl	-8.35	
O=C(c1cc2ccccc2s1)N1CCN(c2ccccn2)CC1	-1.53	
Nn1c(SCC(=O)Nc2nccs2)nncc1=O	-5.81	
COc1ccc(OC)c(/C=N/NC(=O)CSc2nnc(C)n2-c2ccccc2)c1	-3.99	
CN1CCc2c(sc3c2c(NCc2ccco2)nc2nnnn23)C1		18.4 µM (active)
CC(=O)N1CCN(S(=O)(=O)c2ccc(C)c([N+](=O)[O-])c2)C1C(C)C (stereo not drawn)	-4.36	

SMILES	activity change, negative = growth inhibition [%]	Potency
Cc1cc(O)c(C2(O)C(=O)Nc3ccccc32)cc1C (stereo not drawn)	-2.69	
O=C(O)c1ccc(Nc2nc(-c3ccccc3)c3cc(Br)ccc3n2)cc1	-23.2	
CNC[C@H]1Oc2c(NC(=O)C3CCCCC3)cccc2C(=O)N([C@H](C)CO)C[C@@H]1C	1.63	
CN(C)S(=O)(=O)c1cc(C(=O)Nc2ccn(C)n2)c(Cl)cc1Cl	-0.996	
C=O	1.38	
COc1ccc(N(C)C(=O)C2CCN(S(=O)(=O)c3cc(Br)cc4c3N(C(C)=O)CC4)CC2)cc1	-24	
CCOC(=O)c1cnc2c(C)cc(Cl)cc2c1NCCc1ccc(OC)c(OC)c1	-24.3	
COc1ccc(S(=O)(=O)N2CCOCC2)cc1C(=O)NC1CCCCC1	-6.05	
COc1ccccc1C(=O)NNC(=O)CCN1C(=O)/C(=C\c2ccccc2)SC1=S	-25.6	
CCOc1ccccc1NC(=O)CSc1ncc(S(=O)(=O)c2ccc(C(C)(C)C)cc2)c(=O)[nH]1	-3.29	
O=C(O)CCCn1c(=O)c2cccn2c2ccc(F)cc21		7.31 µM (active)
Cc1ccc(C)c(S(=O)(=O)N2CCN(CC(=O)Nc3ccc([N+](=O)[O-])cc3)CC2)c1		16.4 µM (active)
O=C(CSc1nnc2scc(-c3ccc(F)cc3)n12)NCc1ccco1	-2.24	
CSc1nccc(NC(=O)c2ccc(C(C)(C)C)cc2)n1		7.31 µM (active)
CCCCC(=O)Nc1ccc2c(c1)C(=O)NC2=O	-19.1	
CCN(CC)C(=O)C1=C(C)N(Cc2ccc(C(C)(C)C)cc2)C(=O)C(CC(=O)NCc2cccc3ccccc23)C1 (stereo not drawn)		16.4 µM (active)
CCCn1nc(NS(=O)(=O)c2ccccc2)c2cc3cc(C)ccc3nc21	-7.69	
CSc1ncccc1C(=O)N1CCCC(CCC(=O)NCc2ccccc2F)C1 (stereo not drawn)	1.92	
COc1ccc(OCCCC(=O)OC(C)C(=O)Nc2ccccc2[N+](=O)[O-])cc1 (stereo not drawn)	-8.79	
Cc1ccc(C(=O)NNC(=O)c2ccncc2)cc1S(=O)(=O)N1CCCCC1	-17	
CC(C)OC(=O)CN1C(=O)C(=O)c2ccccc21		13 µM (active)
COc1ccc(NC(=O)N2CC3(CCN(C(C)=O)CC3)C2)cc1	11.3	

SMILES	activity change, negative = growth inhibition [%]	Potency
CCOC(=O)C(C)n1cnc2scc(-c3ccc(C)c(C)c3)c2c1=O (stereo not drawn)	2.91	
CCc1c(C)nc(SCC(=O)NC2CCCC2)[nH]c1=O	5.26	
COC(=O)c1cc(-c2cccs2)nc2ccccc12	-3.83	
N#CC1(NC(=O)COC(=O)CCN=C2NS(=O)(=O)c3ccccc32)CCCCC1	-0.411	
CC1CC(C)CN(C(=O)CCNC(=O)Cn2cnc3ccccc3c2=O)C1 (stereo not drawn)	-6.93	
O=C(N/N=C/c1ccco1)c1csc2c1CCCC2		5.8 µM (active)
CC(Nc1ccc([N+](=O)[O-])cc1[N+](=O)[O-])c1ccccc1 (stereo not drawn)		20.6 µM (active)
O=C(CSc1ccccc1)Nc1ccc(C(=O)Nc2cccc(O)c2)cc1	-13.8	
Cc1nn2c(NCCN(C)C)c3c(nc2c1-c1ccccc1)CCC3		25.9 µM (active)
Cc1ccc(S(=O)(=O)n2nc(C)c(S(=O)(=O)N3CCCCCC3)c2C)cc1		inactive
CC(O)CN(Cc1ccc(Cl)cc1)CC(C)O (stereo not drawn)	-4.59	
COc1ccc(C)cc1N(CC(=O)NC(C)c1ccccc1)S(C)(=O)=O (stereo not drawn)	1.25	
CO[C@H]1[C@@H](O)[C@H](N)[C@@H](O[C@H]2O[C@H]([C@H](C)N)CC[C@H]2N)[C@H](O)[C@@H]1N(C)C(=O)CN	-9.26	
Cc1ccc(OCC(=O)N2CCN(C(=O)c3cccnc3)CC2)cc1	-10.2	
Cc1ccc(NC(=O)NC(=O)CSc2nnc(-c3ccc(OC(F)F)cc3)n2N)c(C)c1	11.1	
COC(=O)C1NN=C(C(=O)c2ccc(Br)cc2)C1c1cccc(Br)c1 (stereo not drawn)	-18.6	
Cc1noc(NS(=O)(=O)c2ccc(N3CC(O)=C(c4ccccc4)C3=N)cc2)c1C	-0.727	
O=C(NCc1ccccc1Cl)C1CCC(CNc2c(N3CCCCC3)c(=O)c2=O)CC1 (stereo not drawn)	-1.64	
C[C@H]1CN([C@@H](C)CO)C(=O)c2cc(-c3cccc(F)c3)cnc2O[C@@H]1CN(C)S(C)(=O)=O	-5.26	
COc1ccc(NC(=O)CC2SC(N3CCCCC3)=NC2=O)cc1OC (stereo not drawn)	3.8	
Cc1ccc(NC(=O)c2cn3c4c(ccc(Cl)c4c2=O)OC(C)C3)cc1C (stereo not drawn)	-2.41	
COc1cc(NC(=O)c2cc3ccc4cccnc4c3[nH]2)cc(OC)c1OC	-8.52	

SMILES	activity change, negative = growth inhibition [%]	Potency
O=C(c1cccc(S(=O)(=O)N2CCOCC2)c1)N1CCOCC1	3.04	
CCn1c(SCc2ccccc2)nc2c(c1=O)SCC2	-23.3	
COc1ccc(C(=O)NCC(=O)N/N=C/c2ccc([N+](=O)[O-])s2)cc1OC		16.4 µM (active)
O=C(c1ccc(F)cc1)c1cn(Cc2ccc(F)cc2)c2cc3c(cc2c1=O)OCCO3	-19.6	
CCC1Oc2ccc(Cl)cc2N(CC(=O)O)C1=O (stereo not drawn)	-17.8	
CCCn1nnc(NC(=O)COc2ccc(CC)cc2)n1	0.651	
CCN(CC)C(=O)C1CCC(C)(C(=O)O)C1(C)C (stereo not drawn)	-3.85	
CCOc1ccc(OCC)c(NC(=O)CN(c2ccc(C)cc2)S(=O)(=O)c2c(C)n[nH]c2C)c1		29.1 µM (active)
O=c1cc(CO)oc(C(Nc2cccc([N+](=O)[O-])c2)c2ccccn2)c1O (stereo not drawn)	-2.19	
COc1ccc(N2CCN(c3cc(C)nc4nncn34)CC2)cc1		16.4 µM (active)
CN(C)c1ccc(/C=C/C(=O)c2ccc(C(C)(C)C)cc2)cc1[N+](=O)[O-]		23.1 µM (active)
NC(Cc1ccc(F)cc1)c1csc(Nc2nncc3ccccc23)n1 (stereo not drawn)		4.11 µM (active)
COC(=O)C1CC2=C(CC(C)(C)CC2=O)N(c2ccccc2)C1=O (stereo not drawn)	-16.6	
COc1ccc(C2=NOC3(CC(=O)N(c4ccc(C)cc4)C3=O)C2)cc1 (stereo not drawn)	-19.9	
COc1ccc(NC(=O)C2CCCN(S(=O)(=O)c3cccc4nonc34)C2)cc1Cl (stereo not drawn)	-4.62	
CC(C)(C)NC(=O)Cn1c(SCC(=O)Nc2nccs2)nc2ccccc21	-4.92	
COc1cccc(Cn2c(=O)c(-c3ccccc3)nc3cnc(OC)nc32)c1	-1.76	
CC(C)C[C@H]1CNC(=S)N1C[C@H]1CCCN1C[C@H](Cc1ccc(O)cc1)N1C[C@H](Cc2ccc(O)cc2)N(CC2CCCCC2)C1=S		25.9 µM (active)
O=C(O)c1cccc(NC(=O)c2cc(-c3cccc(Cl)c3)nc3ccccc23)c1	7.86	
Cc1ccc(C(C[N+](=O)[O-])c2c(C)cc3ccccn23)cc1 (stereo not drawn)		16.4 µM (active)
Cc1nn(Cc2ccccc2)c(C)c1NS(=O)(=O)c1ccccc1	-22.6	
CCCCNC(=O)CCn1nc(-c2ccc(Cl)cc2)ccc1=O	-2.25	

SMILES	activity change, negative = growth inhibition [%]	Potency
CCNC(=S)Nc1cccc(Cl)c1C	-27.6	
CCCC(=O)Nc1nnc(-c2ccccc2)o1	-12.9	
O=C(COC(=O)CCc1ccc(S(=O)(=O)N2CCOCC2)cc1)Nc1cccc(Cl)c1	5.37	
CC(C)(C)NS(=O)(=O)c1ccc(NC(=O)NC2CCCCC2)cc1	-24.7	
CN(C)C(=O)CCc1ccc2c3c([nH]c2c1)[C@]1(CCc2ccccc2)[C@@H](C(=O)N2CCCCC2)C[C@H](CC(=O)NCCC2=CCCCC2)C(=O)N1CC3		9.2 µM (active)
Cc1[nH]c2ccccc2c1-c1ccc(Cl)nn1	13.8	
Cc1nc2ccccc2cc1OCc1ccc(F)cc1		11.6 µM (active)
Cc1nnc(NC(=O)CSc2nccn2-c2cccc(C)c2C)s1		3.26 µM (active)
O=C(NNc1ccccn1)c1ccc(Cl)nc1	-0.0188	
Cc1nc2ccc(C(=O)N(C)CC3CCCN(CCc4ccc(Cl)cc4)C3)cc2[nH]1 (stereo not drawn)	5.16	
OCCNc1nc(Nc2ccc(Cl)c(Cl)c2)nc2ccccc12		16.4 µM (active)
CC(CN1CCOCC1)c1ccccc1 (stereo not drawn)		inactive
OCC[C@H]1C[C@@H](O)[C@H](O)[C@]2(OCCCc3ccccc32)O1	-26.6	
CC(C)(O)CCC(O)[C@@](C)(O)C1CC[C@]2(O)C3=CC(=O)C4CC(O)C(O)C[C@]4(C)C3CC[C@]12C (stereo partly drawn)	-4.62	
CC(C)N(Cc1nc(-c2ccc3c(c2)OCO3)no1)CC1CCC(=O)N1 (stereo not drawn)	8.55	
CCCc1cc(C(=O)Nc2ccc(Cl)cn2)cs1	-0.236	
Cc1cc(=O)[nH]c(N/N=C/c2ccc3c(c2)OCCO3)n1	16.8	
CCn1cc(C(=O)OCC(=O)Nc2cccc(C)c2)c(=O)c2ccc(C)nc21	-0.576	
COc1ccccc1C(=O)NCc1nnc(SC(C)C(=O)Nc2nccs2)n1C (stereo not drawn)	21.3	
Cc1ccc(N2C(=O)CN=C2Nc2nc(C)cc(C)n2)cc1	-11.4	

Reference: PubChem BioAssay AID686978 (National Center for Advancing Translational Sciences (NCATS), 2013)
